Screens: PubChem BioAssay, The Scripps Research Institute Molecular Screening Center
CHRM1 PAM: human CHRM1 positive allosteric modulation; P11229; CHO-K1 hM1, Fluo-8 calcium fluorescence, ACh EC20; 0% = ACh EC20, 100% = maximal ACh; activation, % at 3 µM; 360,000 tested, 0.088% active; in the data active means activation above about 19%, passing the limit was not always enough
Target sequence (P11229 whole entry, looked up): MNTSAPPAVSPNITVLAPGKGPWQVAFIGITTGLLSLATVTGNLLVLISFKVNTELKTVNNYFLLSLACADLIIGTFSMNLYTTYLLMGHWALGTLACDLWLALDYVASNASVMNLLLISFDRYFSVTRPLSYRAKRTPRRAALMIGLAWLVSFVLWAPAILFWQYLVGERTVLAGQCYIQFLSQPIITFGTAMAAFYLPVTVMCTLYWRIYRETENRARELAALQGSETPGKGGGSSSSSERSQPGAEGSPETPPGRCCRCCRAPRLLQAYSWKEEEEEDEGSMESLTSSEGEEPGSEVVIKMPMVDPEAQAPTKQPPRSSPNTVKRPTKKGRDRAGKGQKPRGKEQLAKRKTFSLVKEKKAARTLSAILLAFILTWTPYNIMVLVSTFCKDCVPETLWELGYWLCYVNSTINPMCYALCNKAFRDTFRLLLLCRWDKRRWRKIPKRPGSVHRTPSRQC
CHO-K1 Ca antag: nonselective inhibitor or artifact in parental CHO-K1 cells. 360,000 tested, 0.6% active. ATP-induced calcium, Fluo-8 fluorescence. inhibition, % at 3 µM;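 active means inhibition above a per-plate cutoff, the plate's mean sample inhibition plus 3 SD, cut at about 24% in these data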;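 further: 0% = DMSO plus EC80 ATP and 100% = DMSO alone without ATP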
M1 ag: activates human CHRM1 receptor | P11229 | CHO-K1 hM1, Fluo-8 calcium fluorescence, agonist mode; 0% DMSO, 100% acetylcholine EC100 | activation, % at 3 µM | 360,000 tested, 0.33% active;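 active means activation above the run's mean compound activation plus 3 SD, cut at about 16% in these data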;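 further: peak over basal fluorescence ratio within a 140 s kinetic read after compound addition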
M1 ag parental: counter-screen for M1 agonists: effect in parental CHO-K1 cells; AID 602248; Fluo-8 calcium fluorescence; scaled to maximal ATP response, vehicle zero; activation, % at 3 µM; 360,000 tested, 0.48% active; in the data active means activation above about 15%;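 further: untransfected CHO-K1 host cells lacking M1 receptor as counterscreen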
CHO-K1 Ca PAM: counter-screen for M1 PAMs: effect in parental CHO-K1 cells; AID 602247; ATP EC20, Fluo-8 calcium fluorescence; 0% at ATP EC20, 100% at ATP max; activation, % at 3 µM; 360,000 tested, 0.02% active;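 active means activation above the run cutoff, the mean activation of all test compounds plus 3 SD, cut at about 40% in these data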;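 further: peak over basal fluorescence ratio in a 140 s read after ATP addition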
M1 antag: human CHRM1 antagonism; inhibition, % at 3 µM; P11229; 360,000 tested, 1.3% active; CHO-K1 hM1, Fluo-8 calcium fluorescence, ACh EC80 antagonist;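 active means percent inhibition above its own plate's cutoff, namely the mean of that plate's compound wells plus 3 SD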;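 further: peak over basal fluorescence ratio during 140 s after agonist addition; 0% = ACh EC80 plus DMSO and 100% = DMSO alone without agonist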
Active calls of the source: *; ! = not confirmed by another sample. In the library only some 2.3% were active in any assay of this set; here they are far more common.

SMILES	CHRM1 PAM	CHO-K1 Ca antag	M1 ag	M1 ag parental	CHO-K1 Ca PAM	M1 antag
CC(=O)Nc1ccc(/C=N/N2C(C)CCCC2C)cc1 (stereo unspecified)	14	-11	3	6	11	-22
CCOC(=O)C1CCCN(C(=S)Nc2ccc(Nc3ccccc3)cc2)C1 (stereo unspecified)	-26	4	78*	0	1	80*
Cc1ccc(S(=O)(=O)Nc2cc3c4c(c2)CCC(=O)N4CCC3)cc1	8	-5	0	2	15	-15
CC(NC(=O)c1cc(F)c(F)c(F)c1F)c1ccc(-n2ccnc2)cc1 (stereo unspecified)	3	-17	-4	3	12	-11
CC(C)c1ccc(NC(=O)COc2ccc(F)cc2C(=O)c2cnn(-c3ccccc3)c2)cc1	8	-4	-5	1	25	-6
CCn1c(=O)c(C(=O)CN2CCCc3ccccc32)c(N)n(Cc2ccccc2)c1=O	-10	14	-6	0	2	22*
CC(=O)C1=CCC(c2ccc(C)o2)N(S(=O)(=O)c2ccc(C)cc2)C1 (stereo unspecified)	-2	12	-8	0	-5	10
CC1=C(C(=O)N2CCOCC2)C(c2ccc(Cl)cc2)NC(=S)N1 (stereo unspecified)	11	7	-7	20*	14	-3
COc1ccc(-c2cc(C(=O)Nc3cc(OC)cc(C(=O)Nc4cccc(C(F)(F)F)c4)c3)[nH]n2)cc1	-11	4	1	1	1	41*!
CCOC(=O)C1CCCN(C(=O)Cc2ccc(OC)c(OC)c2)CC1 (stereo unspecified)	0	26*	3	1	-16	-2
CCN(CC)CCNC(=O)c1ccc(NC(=O)COc2ccc3c(c2)CCC3)cc1	-26	1	-7	0	7	45*
COc1ccc(NC(=O)COc2ccccc2C(=O)NCC(c2ccccc2)N(C)C)cc1Cl (stereo unspecified)	-31	-3	-8	3	-7	73*
Cc1ccccc1C(=O)N1CCN(c2ccc(NC(=O)c3ccc4c(c3)OCCO4)cc2)CC1	-16	0	4	19*	-15	18
CCOC(=O)c1ccc(NC(=O)NC2CC3CCC(C2)N3)cc1 (stereo unspecified)	-22	-31	-6	2	30	59*
Cc1ccc(NS(=O)(=O)c2ccc(C(=O)N3CCC3)cc2)cc1	-5	7	3	3	-18	5
O=C(COc1ccc(-c2ccccc2)cc1)Nc1cccnc1	-14	15	2	18*	-11	39*
Fc1cccc(Cc2noc(CN3CCCN(C4Cc5ccccc5C4)CC3)n2)c1	-34	-11	-13	1	20	93*
c1ccc(OCCN2CCNCC2)cc1	4	-7	-1	0	0	-8
S=C(NCC1CCCO1)Nc1ccccc1 (stereo unspecified)	14	-13	-8	2	26	-13
Cc1c(N2C(=O)/C(=C/C3CC=CCC3)SC2=S)c(=O)n(-c2ccccc2)n1C (stereo unspecified)	-24	-6	-9	1	-4	73*
CCCNC(=O)C1(C)CCCN(C(=O)c2cc(C)n(C(C)(C)C)n2)C1 (stereo unspecified)	3	-3	-4	0	15	-4
O=C(NCCSCc1ccccc1)c1ccc(C2SCC(=O)N2Cc2ccccc2)cc1 (stereo unspecified)	-34	2	-8	1	-8	60*
CCCOc1ccc(CSc2nc3ccccc3[nH]2)cc1	-27	23	-3	12	-8	38*
COc1cccc(-c2ccc(NC(=O)C3CCCN(CCCn4nc(C)cc4C)C3)cc2)c1 (stereo unspecified)	-24	-3	-2	5	8	49*
Cc1ccc(S(=O)(=O)NC2=NCN(C3CCN(Cc4ccccc4)CC3)CN2)cc1	-16	-10	-5	0	13	29*
Cc1cc(NC(=O)c2ccc3c(c2)C(=O)N(C2CCCCC2)C3=O)no1	5	-10	-2	0	13	-7
COc1cccc(OC)c1OCCCCN1CCC(Cc2ccccc2)CC1	-24	-11	-6	8	18	47*
